# From PubChem BioAssay (EPA / NIEHS)
# Records with an inconclusive call do not appear. The source made the active and inactive calls. The calls were made as follows, unless noted: active = hit-call score of the fitted dose curve at least 0.9, where 1 is the maximum; inactive = score below 0.9.
# Key:
# [1] = CCTE_Shafer_MEA_dev_firing_rate_mean: CCTE's Neural Network Formation Assay for Mean Firing Rate, Shafer Lab (AID 2284031)
# Method in brief: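 Extracellular spike frequency, AUC over DIV 5–12 recordings, in rat cortical neuron MEA cultures dosed from plating; loss direction vs DMSO.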
# [2] = CCTE_Shafer_MEA_dev_active_electrodes_number: CCTE's Neural Network Formation Assay for Number of Active Electrodes, Shafer Lab (AID 2284040; active = hit-call score of the fitted dose curve at least 0.9, where 1 is the maximum)
# Method in brief: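 Developing rat cortical networks on MEAs, exposed DIV 0–12. Value is the AUC of active-electrode counts (≥5 spikes/min) from days 5, 7, 9, 12, relative to DMSO.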
# [3] = CCTE_Shafer_MEA_dev_burst_rate: CCTE's Neural Network Formation Assay for Burst Rate, Shafer Lab (AID 2284042)
# Method in brief: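 Primary rat cortical neurons on PEI-coated 48-well MEA plates (laminin added with cells at plating) (16 electrodes/well), exposed from plating to day 12, dosing renewed at DIV 5 and 9. Burst rate averaged over active electrodes, recorded DIV 5, 7, 9, 12, summarized as AUC; loss versus DMSO.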
# [4] = CCTE_Shafer_MEA_dev_bursting_electrodes_number: CCTE's Neural Network Formation Assay for Number of Bursting Electrodes, Shafer Lab (AID 2284043; active = hit-call score of the fitted dose curve at least 0.9, where 1 is the maximum)
# Method in brief: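 Rat cortical primary neurons, 48-well MEA, 16 electrodes/well; dosing DIV 0–12, re-dosed with full media change DIV 5, 9. Recordings DIV 5/7/9/12, AxIS adaptive spike detector; bursting electrode = ≥1 burst/2 min. AUC across days; loss of signal vs DMSO.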
# [5] = CCTE_Shafer_MEA_dev_burst_duration_mean: CCTE's Neural Network Formation Assay for Mean Burst Duration, Shafer Lab (AID 2284045)
# Method in brief: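 Rat cortical cultures, 1.5 x 10^5 cells/well with laminin drop; continuous dosing days 0–12, media plus treatment refreshed DIV 5, 9. AxIS adaptive spike detection; mean single-electrode burst duration, AUC over four recordings, negative direction vs DMSO.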
# [6] = CCTE_Shafer_MEA_dev_interburst_interval_mean: CCTE's Neural Network Formation Assay for Mean Interburst Interval, Shafer Lab (AID 2284046);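 also: well-mean interburst interval of bursting electrodes as AUC over four recording days; curve fitted for decrease in interburst interval relative to DMSO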
# Method in brief: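 Recordings on days 5, 7, 9 and 12 give well-mean interburst interval across actively bursting electrodes, summarized as area under the curve. Cultures: rat cortical neurons, continuous exposure from day 0, compound renewed at feeds; decrease analyzed versus DMSO.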
# [7] = CCTE_Shafer_MEA_dev_inter_network_spike_interval_mean: CCTE's Neural Network Formation Assay for Mean Inter-network Spike Interval, Shafer Lab (AID 2284047)
# Method in brief: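 Primary rat cortical neurons on 16-electrode MEA wells, exposed from plating day 0 through DIV 12, compound renewed at DIV 5 and 9 media changes. Mean interval between network-spike peaks recorded DIV 5, 7, 9, 12; collapsed as trapezoidal AUC, fitted downward versus DMSO.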
# [8] = CCTE_Shafer_MEA_dev_network_spike_number: CCTE's Neural Network Formation Assay for Number of Network Spikes, Shafer Lab (AID 2284048);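 also: synchronized bursts across electrodes counted on days 5 7 9 12 and integrated as AUC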
# Method in brief: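 Rat cortical primary cultures on 48-well MEA (16 electrodes/well); continuous exposure DIV 0–12, full medium and treatment exchange DIV 5, 9. Readout: network spike count, AxIS adaptive detection, recordings DIV 5/7/9/12 collapsed to AUC; loss-of-signal fit, DMSO baseline.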
# [9] = CCTE_Shafer_MEA_dev_network_spike_peak: CCTE's Neural Network Formation Assay for Mean Number of Electrodes in Network Spike, Shafer Lab (AID 2284049);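 also: fitted for loss of signal meaning fewer electrodes in network spikes than DMSO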
# Method in brief: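 Network-spike peak electrode count from recordings on days 5, 7, 9 and 12 was combined as trapezoidal area under the curve. Rat cortical cultures were treated continuously from plating, with compound renewed at each feed (DIV 5, 9); fits versus DMSO.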
# [10] = CCTE_Shafer_MEA_dev_spike_duration_mean: CCTE's Neural Network Formation Assay for Mean Spike Duration, Shafer Lab (AID 2284051);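 also: mean network spike duration pooled as area under curve over DIV 5 to 12 recordings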
# Method in brief: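 Primary rat cortical neurons on 16-electrode MEA wells (PEI-coated, laminin in plating drop), exposed from plating through DIV 12 with compound renewed at DIV 5 and 9. Mean network-spike duration recorded DIV 5, 7, 9, 12; trapezoidal AUC across days, DMSO baseline.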
# [11] = CCTE_Shafer_MEA_dev_network_spike_duration_std: CCTE's Neural Network Formation Assay for Standard Deviation of Network Spike Duration, Shafer Lab (AID 2284052);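 also: area under curve of spike duration SD across recording days 5 to 12; hits are decreases in network spike duration SD versus DMSO vehicle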
# Method in brief: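 Primary rat cortical neurons on PEI-coated 16-electrode MEA wells, exposed from plating day 0 through day 12 with compound renewed at DIV 5 and 9. Network spike duration SD recorded on days 5, 7, 9, 12, collapsed as trapezoidal AUC; loss-of-signal fit versus DMSO.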
# [12] = CCTE_Shafer_MEA_dev_per_network_spike_spike_number_mean: CCTE's Neural Network Formation Assay for Mean Number of Spikes in a Network Spike, Shafer Lab (AID 2284053)
# Method in brief: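 Primary rat cortical neurons on 48-well, 16-electrode MEA plates were exposed from plating to DIV 12, with dosing renewed on DIV 5 and 9. Spikes per network spike (0.05 s peak window) were recorded on DIV 5, 7, 9 and 12 and collapsed as trapezoidal AUC versus DMSO.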
# [13] = CCTE_Shafer_MEA_dev_per_network_spike_spike_percent: CCTE's Neural Network Formation Assay for Percent of Spikes in a Network Spike, Shafer Lab (AID 2284054)
# Method in brief: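 Read-out: percent of spikes falling in a 0.05 s window at network-spike peak, from spontaneous MEA recordings on days 5, 7, 9 and 12; trapezoidal AUC; loss of signal versus DMSO. Rat cortical cultures, compound present throughout.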
# [14] = CCTE_Shafer_MEA_dev_LDH: CCTE's Lactate Dehydrogenase Assay for Cytotoxicity in the Neural Network Formation Assay, Shafer Lab (AID 2284068; active = hit-call score of the fitted dose curve at least 0.9, where 1 is the maximum;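 also: exposure for twelve days from plating with re-dosing on DIV 5 and 9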)
# Method in brief: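 Primary rat cortical neurons were plated on PEI/laminin MEA plates and exposed from day 0 for twelve days, with compound renewed at DIV 5 and 9. Cytotoxicity was determined by spectrophotometric LDH assay relative to DMSO.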
# [15] = CCTE_Shafer_MEA_dev_AB: CCTE's Alamar Blue Assay for Cytotoxicity in the Neural Network Formation Assay, Shafer Lab (AID 2284083; active = hit-call score of the fitted dose curve at least 0.9, where 1 is the maximum;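 also: twelve days of exposure from plating with re-dosing on DIV 5 and 9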)
# Method in brief: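 Primary rat cortical neurons on PEI-coated 48-well MEA plates, 1.5 x 10^5 cells/well in laminin drop; compound exposure from day 0 of plating for twelve days, renewed at medium changes on DIV 5 and 9. Viability read as resazurin reduction by fluorescence, relative to DMSO.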
# [16] = CCTE_Shafer_MEA_dev_mutual_information_norm: CCTE's Neural Network Formation Assay for Mutual Information Normalization, Shafer Lab (AID 2284091)
# Method in brief: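 Neurons from rat cortex were seeded at 1.5 x 10^5 cells/well onto PEI-coated MEAs in a laminin drop, then exposed to compound from day 0 for twelve days. Network recordings on four days gave mutual information, summarised by AUC relative to DMSO.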
# [17] = CCTE_Shafer_MEA_dev_correlation_coefficient_mean: CCTE's Neural Network Formation Assay for Mean Correlation Coefficient, Shafer Lab (AID 2284093)
# Method in brief: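 Spontaneous activity recorded on days 5, 7, 9 and 12 post-plating; pairwise spike correlations are averaged across active electrodes and collapsed to an area-under-curve. Rat cortical cultures are dosed from plating through 12 days, with compound renewed at media changes.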
# [18] = UKN2_HCS_IMR90_neural_migration: University of Konstanz (UKN) Leist Lab Neural Crest Cell Migration Assay in human induced IMR90 Pluripotent Stem Cells (UKN2) (AID 2284204); conditions: actives raise or lower the signal
# Method in brief: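 Stopper-exclusion migration (cMINC), human iPSC-derived neural crest cells; N2-S + EGF/FGF; compound added 24 h post-stopper removal, 24 h exposure. Readout: calcein-AM/Hoechst 30 min, HCS fluorescence imaging; bidirectional fitting, DMSO baseline.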
# [19] = IUF_NPC1b_proliferation_BrdU_72hr: Leibniz Research Institute for Environmental Medicine (IUF) 72-hour Neural Progenitor Cell Bromodeoxyuridine (BrdU) Proliferation Assay (NPC1b) (AID 2284207)
# Method in brief: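 Luminescent BrdU ELISA measured DNA synthesis during the last 16 h of a 72 h exposure of primary human neural progenitor spheres grown with EGF and FGF. Signal was fitted relative to DMSO controls.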
# [20] = IUF_NPC1a_proliferation_area_72hr: Leibniz Research Institute for Environmental Medicine (IUF) 72-hour Neural Progenitor Cell Proliferation Area Assay (NPC1a) (AID 2284208)
# Method in brief: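 Proliferation read as increase in sphere area by phase-contrast imaging over 72 h continuous compound exposure (no renewal) of hNPC spheres grown with EGF/FGF at 37C, 5% CO2. Growth-factor withdrawal served as positive control; DMSO as baseline.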
# [21] = IUF_NPC1_viability_72hr: Viability Assessment at 72 hours in the Leibniz Research Institute for Environmental Medicine (IUF) Neural Progenitor Cell Proliferation Assay (NPC1) (AID 2284209)
# Method in brief: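 Three-day continuous exposure of human neural progenitor spheres under EGF/FGF-driven proliferation; cell viability scored by alamar blue signal versus DMSO.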
# [22] = CCTE_Mundy_HCI_Cortical_Synap_Neur_Matur_NeuriteSpotCountPerNeuriteLength: CCTE's Synaptogenesis and Neurite Maturation Assay in rat cortical cells for Neurite Spot Count per Neurite Length, Mundy Lab (AID 2284210)
# Method in brief: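 Read-out: synaptophysin puncta counted along MAP2-stained neurites, normalised to neurite length, by automated high-content imaging. Rat cortical cells; AraC DIV 5; chemical dosing DIV 7; termination DIV 12. DMSO baseline.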
# [23] = CCTE_Mundy_HCI_Cortical_Synap_Neur_Matur_BPCount: CCTE's Synaptogenesis and Neurite Maturation Assay in rat cortical cells for Branch Point Count, Mundy Lab (AID 2284211)
# Method in brief: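 In this multiplexed morphology assay, cortical cells from rat receive chemicals at DIV 7 and are fixed at DIV 12, then immunostained and imaged; branch points are counted, with DMSO as baseline.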
smiles,measurement,setting,value
CCOP(=O)(OCC)SCSCC,outcome,[1],inactive
same,outcome,[2],inactive
same,outcome,[3],inactive
same,outcome,[4],inactive
same,outcome,[5],inactive
same,outcome,[6],inactive
same,outcome,[7],inactive
same,outcome,[8],inactive
same,AC50,[9],49.8 µM (active)
same,outcome,[10],inactive
same,outcome,[11],inactive
same,outcome,[12],inactive
same,AC50,[13],90.9 µM (active)
same,outcome,[14],inactive
same,outcome,[15],inactive
same,outcome,[16],inactive
same,outcome,[17],inactive
same,outcome,[18],inactive
same,outcome,[19],inactive
same,outcome,[20],inactive
same,outcome,[21],inactive
same,outcome,[22],inactive
same,outcome,[23],inactive
